In PubChem BioAssay (NCI):
This is part of a sample that, as a whole, favours compounds with a hit. Of some 83,000 tested, about 20% had one in any assay.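 Testing used 96-well plates and a 48-hour single-concentration exposure. Example: -40 means 40% of the starting cells died.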 Activity calls are given as the source filed them. How the source made its calls: active means growth percent below 10; inactive means the rest.

Legend:
Experiment in all cases: NCI-60 one-dose screen, 48 h (100 = growth as untreated, 0 = no growth, -100 = all killed)
Conditions in all cases: 10 µM
NCI-H23 lung = system: NCI-H23 lung
NCI-H226 lung = system: NCI-H226 lung
NCI-H460 lung = system: NCI-H460 lung
NCI-H522 lung = system: NCI-H522 lung
A549/ATCC NSCLC = system: A549/ATCC NSCLC
786-0 renal = system: 786-0 renal
COLO 205 colon = system: COLO 205 colon
HOP-62 NSCLC = system: HOP-62 NSCLC
HOP-92 NSCLC = system: HOP-92 NSCLC
NCI-H322M lung = system: NCI-H322M lung

Measured: growth

N#Cc1c(-c2ccc(Cl)cc2)cc(-c2cc(O)ccc2O)nc1N
inactive: NCI-H23 lung 11.2% | NCI-H226 lung 94.8% | A549/ATCC NSCLC 40% | COLO 205 colon 97.5%
active: NCI-H460 lung 5.46% | NCI-H522 lung -8.49% | 786-0 renal -4.38%

Nc1ccc(-c2cccs2)cc1NC(=O)c1ccc(CCCC(=O)Nc2ccc(C3CC3N)cc2)cc1 (centres undefined)
inactive: NCI-H23 lung 86.3% | NCI-H226 lung 108% | NCI-H460 lung 38% | NCI-H522 lung 53.6% | A549/ATCC NSCLC 72.1%
active: 786-0 renal -48%

CCOC(=O)c1sc2ncnc(Nc3ccc4c(cnn4C(=O)Nc4ccccc4)c3)c2c1C
inactive: NCI-H23 lung 60.6% | NCI-H226 lung 109% | NCI-H460 lung 49.2% | NCI-H522 lung 64.5% | A549/ATCC NSCLC 56.7% | COLO 205 colon 70.1%
active: 786-0 renal -2.26%

C=C/C(C)=C/C[C@]1(C)[C@H](C)[C@@H](OC(=O)CCC)[C@H](O)[C@@]23C(=C[C@H](OC)C[C@@H]12)[C@@H](OC(=O)CCC)O[C@H]3OC(C)=O
active: NCI-H23 lung -15.9% | NCI-H226 lung -52.9% | NCI-H460 lung 2.97% | NCI-H522 lung -80.9% | 786-0 renal -79.9% | COLO 205 colon -53.3%
inactive: A549/ATCC NSCLC 12.5%

CN1CCc2c(sc3nc4n(-c5ccc(Cl)cc5)c(=O)[nH]n4c(=O)c23)C1
inactive: NCI-H23 lung 97.4% | NCI-H226 lung 94.7% | NCI-H522 lung 77.9% | A549/ATCC NSCLC 74.7% | 786-0 renal 84.8% | COLO 205 colon 108%

Cc1ccc(NCCNCC(C)(C)O)c2c(=O)c3ccc(Cl)cc3sc12
active: NCI-H460 lung -73.7% | A549/ATCC NSCLC -42.9% | COLO 205 colon -79.2%
inactive: NCI-H23 lung 52% | HOP-62 NSCLC 80.1% | HOP-92 NSCLC 21% | NCI-H522 lung 49.4% | 786-0 renal 54%

O=C(CI)OCC(COC(=O)CI)OC(=O)CI
inactive: NCI-H23 lung 65.9% | NCI-H322M lung 112% | NCI-H460 lung 98.9% | A549/ATCC NSCLC 104% | 786-0 renal 45.9% | COLO 205 colon 33.2%

O=C(CSc1nccc(Nc2cccc3ccccc23)n1)c1ccc(Cl)cc1
inactive: NCI-H23 lung 79.6% | HOP-62 NSCLC 81.9% | NCI-H460 lung 99.5% | HOP-92 NSCLC 82.5% | NCI-H522 lung 81.9% | A549/ATCC NSCLC 87.7% | 786-0 renal 102% | COLO 205 colon 108%

CC(C)(C)c1ccc(S(=O)(=O)N[C@H]2CC[C@H]3[C@@H]4CCc5cc(O)c([N+](=O)[O-])cc5[C@H]4CC[C@]23C)cc1
inactive: NCI-H23 lung 83.5% | NCI-H322M lung 77.1% | NCI-H460 lung 45.6% | NCI-H522 lung 65.1% | A549/ATCC NSCLC 48.3% | 786-0 renal 62.1% | COLO 205 colon 96.4%

COc1cc(CNC(=O)C2CSC3(C)c4ccccc4C(=O)N23)cc(OC)c1OC (centres undefined)
inactive: NCI-H23 lung 96.9% | NCI-H322M lung 99.7% | HOP-62 NSCLC 90.1% | NCI-H460 lung 106% | HOP-92 NSCLC 88.4% | NCI-H522 lung 68.8% | A549/ATCC NSCLC 83.1% | 786-0 renal 102% | COLO 205 colon 105%

O=C(O)c1ccc(-n2cc(CNc3ccc(Cl)cc3)c(-c3ccccc3)n2)cc1
inactive: NCI-H23 lung 98.4% | HOP-62 NSCLC 111% | NCI-H460 lung 88.6% | HOP-92 NSCLC 99.9% | NCI-H522 lung 75.8% | A549/ATCC NSCLC 84.6% | 786-0 renal 94.7% | COLO 205 colon 97.8%

Brc1ccc2c(c1)-c1ccccc1C1=NCCN12
active: NCI-H23 lung -8.64% | HOP-62 NSCLC -24.3% | NCI-H460 lung -47.4% | NCI-H522 lung -61.9% | A549/ATCC NSCLC -18.8% | 786-0 renal -32.7% | COLO 205 colon -54%

CC(C)N(CCOc1cccc(-c2nc3sccn3c2-c2ccnc(S(C)(=O)=O)n2)c1)C(C)C
inactive: NCI-H23 lung 96.1% | HOP-62 NSCLC 103% | NCI-H460 lung 94.7% | HOP-92 NSCLC 43.5% | NCI-H522 lung 82% | A549/ATCC NSCLC 104% | 786-0 renal 97.3% | COLO 205 colon 97.6%

O=[N+]([O-])c1ccc(NCSc2ccc(Cl)cc2)cc1
inactive: NCI-H23 lung 99.4% | HOP-62 NSCLC 109% | HOP-92 NSCLC 98.2% | NCI-H522 lung 86.5% | A549/ATCC NSCLC 96.3% | 786-0 renal 93.4% | COLO 205 colon 103%

Cc1c2cnccc2c(C)c2c1oc1ccccc12
inactive: NCI-H23 lung 56.1% | NCI-H460 lung 28.4% | HOP-92 NSCLC 113% | NCI-H522 lung 69.6% | A549/ATCC NSCLC 43% | 786-0 renal 84.9% | COLO 205 colon 52.3%

COc1ccc2c(c1)OC(N)=C(C#N)C2c1cc(OC)c(OC)c(OC)c1 (centres undefined)
active: NCI-H460 lung 1.65% | HOP-92 NSCLC -0.922% | NCI-H522 lung -27.9% | COLO 205 colon -48.6%
inactive: NCI-H23 lung 16.3% | HOP-62 NSCLC 38.9% | A549/ATCC NSCLC 16.2% | 786-0 renal 15.2%

COc1cc(OC)c2c(=O)c(O)c(-c3ccccc3)oc2c1
inactive: NCI-H23 lung 79.8% | HOP-62 NSCLC 67.7% | NCI-H460 lung 53.5% | HOP-92 NSCLC 52% | NCI-H522 lung 72.5% | A549/ATCC NSCLC 77.3% | 786-0 renal 70.8% | COLO 205 colon 104%

COc1cc(C2CC(c3cc(Cl)c(C)cc3O)=NN2c2ccc(S(N)(=O)=O)cc2)cc(OC)c1OC (centres undefined)
inactive: NCI-H322M lung 41.3% | A549/ATCC NSCLC 24.2%
active: NCI-H23 lung 3.07% | NCI-H460 lung -67.7% | NCI-H522 lung 8.94% | COLO 205 colon -100%

CCCN1CN2C(=O)N3CN(CCC)CN4C(=S)N(C1)C2C34 (centres undefined)
inactive: NCI-H23 lung 100% | NCI-H322M lung 87.6% | HOP-62 NSCLC 84.7% | NCI-H460 lung 112% | HOP-92 NSCLC 101% | NCI-H522 lung 91.7% | A549/ATCC NSCLC 102% | 786-0 renal 93.2% | COLO 205 colon 114%

C=CCn1c(SCC(=O)Nc2ccc(C(=O)/C=C/c3ccc(Cl)cc3)cc2)nnc1-c1cc(-c2ccccc2)nc2ccccc12
inactive: NCI-H23 lung 66.3% | HOP-62 NSCLC 86.1% | NCI-H460 lung 98.6% | HOP-92 NSCLC 91.5% | NCI-H522 lung 60.5% | A549/ATCC NSCLC 89.7% | 786-0 renal 86.7% | COLO 205 colon 99.5%

O=C(CCCNC(=O)c1nc(-c2ccccc2)n(-c2ccccc2)n1)NO
inactive: NCI-H23 lung 101% | NCI-H226 lung 85.6% | NCI-H522 lung 75.4% | A549/ATCC NSCLC 71.7% | 786-0 renal 92.3%

O=C(CSc1nnc(-c2cccnc2SCc2ccccc2)o1)Nc1nc(Cl)cc(Cl)n1
inactive: NCI-H23 lung 102% | HOP-62 NSCLC 90.6% | NCI-H460 lung 105% | NCI-H522 lung 83.1% | A549/ATCC NSCLC 104%

O=C(Nc1ccc(OS(=O)(=O)c2ccccc2)cc1)C1CCCCC1
inactive: NCI-H23 lung 88% | HOP-62 NSCLC 94.5% | NCI-H460 lung 99.8% | HOP-92 NSCLC 98.5% | NCI-H522 lung 75.4% | A549/ATCC NSCLC 90.5% | 786-0 renal 89.9% | COLO 205 colon 97%

COc1cc(C(=O)/C(C)=C/c2c[nH]c3ccccc23)cc(OC)c1OC
inactive: NCI-H23 lung 32.3% | HOP-62 NSCLC 39.2% | HOP-92 NSCLC 47.1% | A549/ATCC NSCLC 11.6% | 786-0 renal 11%
active: NCI-H460 lung 9.7% | COLO 205 colon -39.2%

O=C(CSc1nnc(-c2ccc(Cl)cc2)o1)Nc1ccc(C(=O)/C=C/c2ccc(Cl)cc2)cc1
inactive: NCI-H23 lung 87.7% | HOP-62 NSCLC 95.8% | NCI-H460 lung 98.2% | HOP-92 NSCLC 106% | NCI-H522 lung 86.8% | A549/ATCC NSCLC 95.6% | 786-0 renal 99.9% | COLO 205 colon 117%

CC(C)(C)OC(=O)N1CCc2c(sc3ncnc(N/N=C/c4cccc(Br)c4)c23)C1
inactive: NCI-H23 lung 55.3% | HOP-62 NSCLC 45.1% | NCI-H460 lung 20.9% | HOP-92 NSCLC 75.6% | NCI-H522 lung 34.2% | A549/ATCC NSCLC 45.7% | 786-0 renal 50.7% | COLO 205 colon 13.1%

O=S(=O)(O)c1cccc(Nc2ccc3ccccc3c2)c1
inactive: NCI-H23 lung 92% | HOP-62 NSCLC 84.4% | NCI-H460 lung 101% | HOP-92 NSCLC 74.8% | NCI-H522 lung 87.9% | A549/ATCC NSCLC 94.1% | 786-0 renal 104% | COLO 205 colon 97.8%

Cc1cc(C(C#N)c2ccc(Cl)cc2)c(Cl)cc1NC(=O)c1cc(I)cc(I)c1O (centres undefined)
active: HOP-92 NSCLC -12.1%
inactive: NCI-H23 lung 10.4% | NCI-H460 lung 24.1% | A549/ATCC NSCLC 71.3% | 786-0 renal 20.8% | COLO 205 colon 53.5%

CCCCCOC(=O)Nc1nc(=O)n(C2O[C@H](C)[C@@H](O)[C@H]2O)cc1F (some centres undefined)
inactive: NCI-H23 lung 95.3% | NCI-H460 lung 102% | HOP-92 NSCLC 92.4% | A549/ATCC NSCLC 98% | 786-0 renal 106% | COLO 205 colon 106%

Clc1ccc(Cc2ccncc2)cc1
inactive: NCI-H23 lung 105% | HOP-62 NSCLC 107% | NCI-H460 lung 113% | HOP-92 NSCLC 85.6% | NCI-H522 lung 82% | A549/ATCC NSCLC 106% | 786-0 renal 97.3% | COLO 205 colon 109%

O=C1/C=C/[C@@H](O)[C@@H]2C[C@@H](O)C[C@H]2/C=C/CCC[C@H](CCc2ccc(C(F)(F)F)cc2)O1
active: NCI-H23 lung -10.5% | HOP-62 NSCLC -4.15% | NCI-H460 lung 9.42% | NCI-H522 lung -58.5% | A549/ATCC NSCLC 8.38%

CS(=O)(=O)c1nccc(-c2c(-c3cccc(OCc4ccccc4)c3)nc3sccn23)n1
active: NCI-H522 lung 5.91%
inactive: NCI-H23 lung 53.6% | HOP-62 NSCLC 92.9% | NCI-H460 lung 103% | HOP-92 NSCLC 51.8% | A549/ATCC NSCLC 106% | 786-0 renal 86.3% | COLO 205 colon 88.4%

CCN(CC)CCOC(=O)c1cc(OCc2ccccc2)c(OCc2ccccc2)c(OCc2ccccc2)c1
inactive: NCI-H23 lung 58.6% | HOP-62 NSCLC 62.4% | NCI-H460 lung 12.4% | HOP-92 NSCLC 40% | NCI-H522 lung 45% | A549/ATCC NSCLC 42.5% | 786-0 renal 52.1% | COLO 205 colon 62.1%

COc1ccc(-c2nn(-c3cccc(Cl)c3)cc2-c2cc(-c3ccccc3)[nH]c(=O)c2C#N)cc1
active: HOP-92 NSCLC -28% | 786-0 renal 6.65%
inactive: NCI-H23 lung 26.6% | NCI-H460 lung 31.6% | NCI-H522 lung 44% | A549/ATCC NSCLC 39.7% | COLO 205 colon 60.7%
